# Compound activity: PubChem, National Center for Advancing Translational Sciences (NCATS)
# RE007 growth inh = qHTS Assay for Inhibitors of the HIV-1 protein Vpr; AID 651644, 2012; 0.21% of 360,000 active; Potency, µM (doses to about 92.2 µM), for inactives: at the highest dose activity change, negative = less growth, hits mostly inhibitors; S. pombe RE007 Vpr strain, BacTiter-Glo ATP luminescence, 24 h; active = well fitted falling curve with a large enough effect; inconclusive = small, poorly fitted or top-dose-only effect; inactive = no such curve, though single readings can be large or run the other way; also: % is scaled to controls: 0 for no effect and ±100 for the full control effect; nearly all actives have a fitted effect of over 50% in size
#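 Fission yeast RE007 carrying one integrated HIV-1 vpr copy, seeded at OD 0.01 in PMG+AL medium with 23 nL pinned compound. Grown 24 h at 30 degrees; viability read by BacTiter-Glo luminescence after 5 min.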
# NS1 inh = qHTS Assay for Inhibitors of Influenza NS1 Protein Function; Potency, µM (doses to about 46.1 µM), without a hit: at the highest dose activity, positive = more growth; 0.4% of 270,000 active; calls by dose curve; also: actives are rising curves; nearly all actives have a fitted effect of over 50% in size
#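 In this qHTS, NS1 from influenza A is expressed in budding yeast, where it slows growth. Cells are switched from glucose to 2% galactose medium (pH 6.0, -URA), treated with compound, and growth recovery is read at OD600.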
# Pf growth 48h = Primary qHTS for delayed death inhibitors of the malarial parasite plastid, 48 hour incubation. AID 504832, 2011. Potency, µM (doses to about 28.7 µM), inactives show at the top dose activity change, negative = inhibition, hits mostly inhibitors. 5.9% of 310,000 active. P. falciparum luciferase growth in erythrocytes, 48 h; also: % is scaled to controls: 0 for no effect and ±100 for the full control effect
#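 A one-generation exposure of luciferase-tagged malaria parasites in RPMI 1640/Albumax erythrocyte culture, 37 C and 5% CO2. Inhibition is inferred from decreased luminescence after adding detection reagent.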
# Pf growth 96h = Primary qHTS for delayed death inhibitors of the malarial parasite plastid, 96 hour incubation; P. falciparum luciferase reporter growth, 96 h; Potency, µM (highest dose often 28.7 µM), for the others: at the highest dose activity change, negative = inhibition, hits mostly inhibitors; 6.9% of 320,000 active; also: % is scaled to controls: 0 for no effect and ±100 for the full control effect
#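 Readout is luminescence from an integrated firefly luciferase in P. falciparum. Red cells, 2% hematocrit and 0.05% parasitemia final, were cultured with compound through two parasite generations (96 hours) at 37 C, 5% CO2.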
# SARS PLP yeast = qHTS of Yeast-based Assay for SARS-CoV PLP; S. cerevisiae expressing SARS-CoV PLpro, growth rescue; Potency, µM (doses to about 32.9 µM), for inactives: at the highest dose activity, positive = growth rescue, most hits filed as activators; 0.19% of 330,000 active; AID 485353, 2010; calls by dose curve; also: 0% is about no effect; nearly all actives have a fitted effect of over 55% in size
# * hit, by the source's call; ? = inconclusive; . = no result given; [ ] = another dose, or the depositor's remark. In the library only some 9.5% were active in any assay of this set; here they are far more common. Unless noted, calls follow the shape of the dose curve; as a rule, active = well fitted inhibition curve with a large enough effect; inconclusive = small, poorly fitted or top-dose-only effect, or another doubt; inactive = no such curve, though single readings can be large or run the other way. Potency is read from the fitted curve at half-maximal effect.
SMILES,RE007 growth inh,NS1 inh,Pf growth 48h,Pf growth 96h,SARS PLP yeast
CN(C(=O)c1ccc2c(c1)SC1=NS(=O)(=O)CCN12)C(c1ccccc1)c1ccccc1,24%,6%,12µM*,12µM*,5%
COc1ccc(C(=O)C[n+]2ccc3c(c2)nnn3-c2ccccc2)cc1,7%,.,?,272%,1%
O=C(COc1ccc(S(=O)(=O)N2CCOCC2)cc1Cl)NCc1ccco1,-4%,2%,-12%,17%,3%
COc1ccc([C@H]2N[C@]3(CCCN(Cc4ccc(Cl)cc4)C3=O)[C@H]3C(=O)N(Cc4ccccc4)C(=O)[C@@H]23)cc1,11%,.,.,.,.
Cc1nn(-c2ccccn2)c2c1C(=O)CC(C)(C)C2Br (configuration not stated),-15%,-5%,15µM*,?,-2%
CCOc1ccccc1CNC(=O)CCC(=O)N1Cc2ccccc2Oc2ncccc21,-1%,18%,-15%,9.3µM*,4%
N#C/C(=C\c1ccc[nH]1)C(=O)Nc1ccccc1[N+](=O)[O-],-5%,3%,83%,-12%,-8%
C[S+](C)CC[C@H](N)C(=O)O,.,.,-4%,0%,.
CCS(=O)(=O)c1nc2ccccc2n1Cc1ccccn1,0%,.,-5%,-21%,-2%
COc1cc(NC(=O)CSc2nnc3n2C(C)(C)Cc2ccccc2-3)cc(OC)c1,2%,-3%,?,4.1µM*,6%
CC(C)COc1ccc(CNC(=S)Nc2ccccc2)cc1Cl,4%,-2%,-12%[0.00184 µM],?,-3%
CCC(C)NC(=O)c1ccc(NC(=O)C2=C(C)OCCS2)cc1 (configuration not stated),-6%,-1%,11%,17%,1%
Cc1ncc(CO)c2c1Oc1nc(-c3ccccc3)nc(SCC(=O)Nc3cccc(O)c3)c1C2,-11%,2%,9.3µM*,-3%,1%
COc1ccc(-n2nc3ccc(N)cc3n2)cc1Cl,-18%,28%,57%,29%,-4%
COc1ccc(-c2csc(NC(=O)COC(=O)Cc3ccccc3)n2)cc1OC,.,25%,13%,54%,2%
CCc1ccc(-c2cc3c(=O)n(CC(=O)NCCCN4CCC(Cc5ccccc5)CC4)nc(C)n3n2)cc1,12%,-5%,?,?,?
CCOC(=O)CSc1nc2sc3c(c2c(=O)n1-c1ccc(OCC)cc1)CCN(C)C3,4%,0%,13µM*,0.74µM*,0%
COc1ccc(-c2csc(NC(=O)C3CC(=O)N(c4ccc5c(c4)OCCO5)C3)n2)cc1 (configuration not stated),8%,?,?,12µM*,-29%
Clc1ccccc1Nc1nnc(-c2ccncc2)s1,32µM*,-20%,76%,22%,-84%
Cc1c2c(n3c(nc4ccccc43)c1C#N)N(c1ccccc1)CC2,.,-1%,2.1µM*,0.66µM*,-3%
CCc1ccc(CN2CCN(C(=O)Cc3ccccc3)CC2)cc1,0%,0%,-7%,33%,0%
Cc1ccc(-n2ncc3c2CC(C)(C)CC3NC(=O)CCc2cccnc2)cc1 (configuration not stated),-9%,-6%,-11%,12µM*,-4%
O=C(CSc1nncn1-c1cccnc1)Nc1cccc(C(F)(F)F)c1,1%,5%,12%,2%,0%
CSc1nc(-c2ccccc2)[nH]c(=S)c1C(C)=O,-12%,0%,.,9.3µM*,0%
CNC(=O)CSc1nc2ccccc2c(=O)n1C1CCCCC1,-5%,-5%,-24%,?,-1%
SMILES,RE007 growth inh,NS1 inh,Pf growth 48h,Pf growth 96h,SARS PLP yeast
Cc1cc(C)n(C(=O)/C(C#N)=N\Nc2ccccc2[N+](=O)[O-])n1,0%,.,0%,7%,-13%
COc1ccc(CNC(=O)c2ccc(CNc3c(NC4CCCCC4)c(=O)c3=O)cc2)cc1,-1%,17%,14%,?,-16%
O=C(O)C1C2CCC(O2)C1C(=O)Nc1ccc(F)c(Cl)c1 (configuration not stated),-1%,7%,9%,12µM*,2%
COc1ccc(S(N)(=O)=O)cc1C(=O)OCC(=O)N1CCCC(C)C1 (configuration not stated),-17%,.,.,.,0%
CC(O)[C@H]1CNC(=O)C(=O)N1CCc1cc(C(F)(F)F)cc(C(F)(F)F)c1 (some centres not stated),4%,-5%,0%,5%,0%
CCN(CC)CCCn1c2c(c(SCC(=O)Nc3nc4ccccc4s3)nc1=O)CCC2,-27%,.,?,13µM*,6%
S=C(NCC1CCCO1)N1CCN(c2ccccc2)CC1 (configuration not stated),5%,.,31%,4.7µM*,-4%
O=C(CCN1CCN(c2ccccc2)CC1)Nc1ccc(Cl)cc1,-3%,-5%,-5%,3.7µM*,-9%
COc1ccc(C(CNC(=O)Cc2ccc(Cl)c(Cl)c2)N2CCCCC2)cc1 (configuration not stated),-23%,-7%,?,2.1µM*,-3%
COc1ccc(NC(=O)CSc2ccc3nnc(-c4ccccn4)n3n2)cc1,2%,5%,?,12µM*,-1%
Cc1cc(O)c2c(c1)OC(C)(C)C1=C2CC(C)CC1 (configuration not stated),?,-152%,6.6µM*,9%,-3%
COc1ccc(Cn2c(CCC(=O)O)nc3cccnc32)cc1,1%,4%,0%,-2%,?
COC(=O)C1=C(c2cccc(OCc3ccccc3)c2)C[C@@H]2CC[C@H]1N2C(=O)NCc1cccc(F)c1,18%,.,8.3µM*,?,0%
O=C(CSc1ncnc2c1nnn2Cc1ccccc1F)NCC1CCCO1 (configuration not stated),-21%,-8%,15µM*,?,-2%
Cc1ccc(NC(=S)N2CCC(N(C)CC3CCCO3)CC2)cc1C (configuration not stated),-30%,.,1%,1.5µM*,0%
CS(=O)(=O)N1CCN(c2ccc(C(=O)NC34CC5CC(CC(C5)C3)C4)cc2[N+](=O)[O-])CC1,10%,9%,?,?,3%
COC(=O)C1=C(c2cccc(OCc3ccccc3)c2)C[C@@H]2CC[C@H]1N2C(=O)NCc1ccc(Cl)cc1,5%,.,8.3µM*,?,-1%
CC1CC2C3CCC4=CC(=O)C=CC4(C)[C@@]3(Cl)C(O)CC2(C)C1(O)C(=O)CO (some centres not stated),13%,.,.,.,.
Cc1ccc(C(=O)NNC(=O)COc2ccc(Cl)cc2C)o1,-4%,.,-6%,-14%,-6%
COC(=O)N/N=C/c1ccccc1OCc1ccccc1,-4%,-12%,2%,0%,10%
Cc1ccccc1-c1noc(CCC(=O)NC2CCCCC2)n1,-1%,-16%,5%,10µM*,-5%
CCCCOc1ccc(C(=O)NNC(=O)C2C3C=CC(C3)C2C(=O)O)cc1 (configuration not stated),16%,26%,-4%,0%,8%
